43 molecules from PubChem BioAssay (NCI) can be followed below.

Each structure is given as a SMILES string. The panel holds about 83,000 compounds, 20% with a hit somewhere; the sample as a whole holds those more often.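 Cell lines were cultured in 96-well plates, exposed to a single compound concentration, and assessed for percent growth 48 hours later.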 Unmarked numbers belong to inactive results. Activity calls are given as the source filed them. Rule for the calls: active = growth percent below 10; inactive = the rest.

In this assay the test system is HL-60(TB) leukemia. The experiment in a line: NCI-60 one-dose screen, 48 h (100 = growth as untreated, 0 = no growth, -100 = all killed). As to conditions: 10 µM unless noted.

`OC(c1ccccc1)c1ccccn1` (stereo not drawn): the growth is 99.9%.

For the molecule `COC(c1ccccc1)C(Br)C(=O)c1ccccc1` (stereo not drawn), the growth is 79.1%.

With `COc1cc(Nc2ncc(F)c(Nc3ccc4c(n3)N(COP(=O)(O)O)C(=O)C(C)(C)O4)n2)cc(OC)c1OC`, the growth was 52.8%. Turning to `CCCc1cc(=O)oc2c3c(c4c(c12)OC(C)(C)C=C4)O[C@@H](C)[C@H](C)C3=O`, the growth is 48.3%.

For the molecule `CN(C)CCn1c2ccc(Br)cc2c2nc3ccccc3nc21`, the growth is 26.2%. To `Nc1nn2cc(-c3ccc(Cl)s3)nc2c2ccccc12` belongs 54.7%; to `COc1cc(C2=N/C(=C\c3cc4ccccc4nc3Oc3ccccc3)C(=O)N2C(=N)N)cc(OC)c1OC`, 77.2%; to `O=[N+]([O-])c1ccc(CO)cc1`, 96.7%. To `Cc1nc2ccc(Cl)cn2c1-c1nnc(SCc2ccc([N+](=O)[O-])cc2)o1` belongs 109%; to `Nc1nc2ncc(CNc3ccc(C(=O)N[C@@H](CCc4nn[nH]n4)C(=O)O)cc3)nc2c(=O)[nH]1`, 109%. For the molecule `CN(C)Cc1cn(-c2ncc(-c3ccc(C(F)(F)F)cc3)c(NC3CCCCCC3)n2)nn1`, the growth was 83.3%.

For the molecule `CCN(CC)c1ccc2cc(C(Nc3ccc(Cl)cc3)c3nnnn3C(C)(C)C)c(=O)oc2c1` (stereo not drawn), the growth was 96%. For the molecule `CC(=O)C1=C(C)NC(SCc2nnc(-c3ccc(C)cc3)o2)=NC1c1ccc(F)cc1` (stereo not drawn), the growth is 80.8%. To `CON1C(=O)CC[C@]2(C)[C@H]3CC[C@@H]4C([C@@]5(C)CCC(=O)O5)CC[C@@]4(C)[C@]3(C)CC[C@H]2C1(C)C` (stereo partly drawn) belongs 100%; to `Fc1ccc2[nH]cc(-c3nc(-c4c[nH]c5ncccc45)cs3)c2c1`, 14%. In the case of `COc1ccc(-c2c(N)n[nH]c2-c2cc3c(c(OC)c2OC)OCO3)cc1`, the growth is 63.1%. The result for `CC(C)(C)n1cc(-c2ccnc(NCCNS(=O)(=O)c3ccc(F)cc3)c2)c(-c2cccc(O)c2)n1` reads 46.6%. To `COc1cc(N2C(=O)c3nccnc3C2=O)cc(OC)c1OC` belongs 90.3%; to `CC(=O)N(C)c1ccc(Nc2ccc(Nc3ccc(N(C)C(C)=O)cc3)c3c2C(=O)c2ccccc2C3=O)cc1`, 77%. `COc1ccccc1C(=O)NC(=S)Nc1ccc(-c2nc3ccccc3[nH]2)cc1`: the growth was 59.7%. To `O=C(Nc1ccc(-n2cc(-c3ccncc3)c(-c3ccc(O)c(Cl)c3)n2)cc1)c1ccc(Cl)c(Cl)c1` belongs 14.7%; to `O=C1OC(Cc2ccccc2)C1c1ccccc1` (stereo not drawn), 84.7%. For `N#Cc1c(-c2ccc(C(F)(F)F)cc2)c(F)c(NCCC2CCC(O)C2)n2c1nc1ccccc12` (stereo not drawn), the growth was 25.1%. The result for `COc1ccc(C(=O)N2CCN(C(=O)c3cc(OC)c(OC)c(OC)c3)CC2)cc1OCCCCOc1cc2c(cc1OC)C(=O)N1CCC[C@H]1C=N2` reads 147%; that for `Cc1ccc(NC(=S)N2CCOCC2)cc1C`, 103%. Consider `CC(C)(C)c1ccc(OC(=O)Nc2ccccc2)cc1`, for which the growth is 95.9%.

As for `COc1ccc(-c2cc(-c3cccc(NS(C)(=O)=O)c3)nc(N)c2C#N)cc1`, the growth was 0.807% (active). To `CN(C)c1ccc(C(=O)c2ccc(N(C)C)c(N)c2)cc1N` belongs 7.38% (active); to `O=C(O)c1cc(C(=O)O)cc([N+](=O)[O-])c1`, 94.5%.

Consider `O=c1ccc(=O)n(-c2nc(-c3ccc([N+](=O)[O-])cc3)cs2)[nH]1`, for which the growth is 89%. The result for `c1ccc2c(-c3c[nH]c4ccccc34)c3c(cc2c1)[nH]c1ccccc13` reads 51.5%; that for `C=C1C(=O)OC2CC1C(OC(C)=O)C/C(C)=C/CC/C(C)=C\CCC2(C)O` (stereo not drawn), -51.9% (active). To `O=C1/C(=C/c2ccc(Br)cc2)COc2ccc(O)c(O)c21` belongs -23.2% (active); to `CCOC(=O)C#Cc1c(C(=O)OCC)nnn1[C@@H]1O[C@H](COC(C)=O)[C@@H](OC(C)=O)[C@H]1OC(C)=O`, 74%. To `CC(C)=CC(=O)C1C(=O)c2ccccc2C1=O` belongs 120%; to `Cc1c(C(=O)CCl)c(=O)n(-c2ccccc2)n1C`, 56.9%; to `COc1cc(/C=C/C(=O)c2c(C)oc3nc[nH]c(=O)c23)ccc1O`, 117%.

For `NNC(=O)Oc1c(Cl)cc(Cl)cc1[N+](=O)[O-]`, the growth was 98.3%. To `CCCCCCCCCCCCCCCCCc1nccn1CCO` belongs 64.4%.

For `OCCNc1nccc(N2CCN(c3ccnc4cc(Cl)ccc34)CC2)n1`, the growth was 47.8%. The result for `COCN1CCC2N(COC)CCC3N(COC)CCC1N23` (stereo not drawn) reads 92.6%; that for `Oc1ccc(N=Cc2ccc(OCc3ccccc3)cc2)cc1`, 104%; that for `COc1ccc(-c2cc(-c3ccc(Nc4ccnc5cc(Cl)ccc45)cc3)nc(N3CCOCC3)n2)cc1`, 7.25% (active).
